According to PubChem BioAssay AID677 (Vanderbilt High Throughput Screening Facility, 2007):
The whole screen tested about 1,700 compounds, of which about 720 (42%) were called active. The set was probably picked from earlier hits. Only a sample is shown. Unmarked numbers belong to inactive results.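 The calls were made as follows: active = calcium response below the same-plate mean of wells given acetylcholine alone at its 80%-effect dose, minus 3 SD; inactive = the rest.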

molecular target: Muscarinic acetylcholine receptor M1 (Rattus norvegicus) (UniProt P08482); experiment: rat M1 muscarinic receptor antagonists, confirmation, CHO cells, Fluo-4 calcium, duplicate (AID 677); details: ACh EC80 antagonism, at 10 µM, active compounds read low;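 also: raw fluorescence intensity difference in arbitrary instrument units and not normalized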
Sequence (P08482 whole entry, looked up): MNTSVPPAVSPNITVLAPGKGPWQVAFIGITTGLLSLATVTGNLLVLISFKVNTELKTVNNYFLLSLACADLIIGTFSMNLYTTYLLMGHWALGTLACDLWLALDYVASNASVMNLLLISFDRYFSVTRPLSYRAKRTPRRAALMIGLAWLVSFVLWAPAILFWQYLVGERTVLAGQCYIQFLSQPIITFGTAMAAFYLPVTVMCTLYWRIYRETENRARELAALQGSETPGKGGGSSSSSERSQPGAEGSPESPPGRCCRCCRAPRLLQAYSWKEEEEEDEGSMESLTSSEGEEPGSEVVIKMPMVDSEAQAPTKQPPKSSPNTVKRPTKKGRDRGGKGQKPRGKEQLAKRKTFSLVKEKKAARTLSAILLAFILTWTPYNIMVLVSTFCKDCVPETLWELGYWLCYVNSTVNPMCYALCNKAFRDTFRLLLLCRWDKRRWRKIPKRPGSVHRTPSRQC

SMILES	calcium response (max-min fluorescence)
Fc1ccc(N2CCN(Cc3ccc4c(c3)OCO4)CC2)cc1	588
COc1ccc(CN2CCN(c3ccccc3F)CC2)c(OC)c1	547
CC[N+]1(C)CCCC(OC(=O)C(O)(c2ccccc2)c2ccccc2)C1 (stereo not given)	17.5 (active)
CCOC(=O)C1SC2(C(F)(F)C(F)F)CC1(O)c1c(c(OC)c3occc3c1OC)O2 (stereo not given)	516
COc1ccc(C2NCc3ccc4c(c3-n3cccc32)OCO4)cc1OC (stereo not given)	455 (active)
